The text below walks through data of PubChem BioAssay (NCI).

Each structure is given as a SMILES string. About 83,000 compounds went through this panel and 20% of them were active in at least one assay; those are over-represented in the sample as a whole.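 Values shown are percent growth following 48 h exposure of cells in 96-well plates to a single concentration of compound; below 10 was considered active.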 The source made the active and inactive calls.

The experiment concerns EKVX NSCLC. Put plainly: NCI-60 one-dose screen, 48 h (100 = growth as untreated, 0 = no growth, -100 = all killed). Conditions: 10 µM unless noted.
In the case of `Cc1ccc(S(=O)(=O)c2nc(S(=O)(=O)c3ccc(C)cc3)c(Cl)s2)cc1`, the growth is 0.151% (active).

As for `CCCCSc1nc(Nc2ccc(C(C)=O)cc2)c(C#N)c(-c2ccc(OC)cc2)n1`, the growth is 65.1% (inactive).

Take `CCOC(=O)C1=C(N)N(c2ccccc2)C2=C(C(=O)CC(C)(C)C2)C1c1ccc([N+](=O)[O-])cc1` (stereo not drawn): the growth was 86.4% (inactive).

For the compound `Cc1cccc(Nc2nc3ccccc3nc2/C=C/c2ccc(F)cc2)c1`, the growth was 83.7% (inactive).

Take `Cc1cccc(NC(=O)CN2CCN(c3ncnc4c3cnn4-c3ccccc3)CC2)c1`: the growth was 85.9% (inactive).

For the compound `Cn1cc(-c2cc3nc(-c4c[nH]c5ccc(Br)cc45)cc(N)n3n2)c2ccccc21`, the growth is -79.4% (active).

Take `C#CCOc1ccc(/C=N/Nc2nc(-c3cc4cc(OC)ccc4oc3=O)cs2)cc1OC`: the growth is 43.5% (inactive).

As to `CC1(C)CC[C@]2(C(=O)O)CC[C@]3(C)C(=CCC4[C@@]5(C)C[C@@H](O)[C@@H]6OC(c7ccc(F)cc7)OC[C@@]6(C)C5CC[C@]43C)C2C1` (stereo partly drawn), the growth was 20.5% (inactive).

In the case of `O=C(NN1C(=O)/C(=C/C=C/c2ccc([N+](=O)[O-])o2)SC1=S)c1cccc(O)c1`, the growth is -96.8% (active).

In the case of `Cc1ccc(C(=O)NN2C(=O)/C(=C/C=C/c3ccc([N+](=O)[O-])o3)SC2=S)cc1`, the growth was -97% (active).

Turning to `N/C(=N\c1nc2ccccc2s1)NC(=O)Nc1c(Cl)cccc1Cl`, the growth was 37.6% (inactive).

For the compound `O=C(CN1C(=O)/C(=C/c2ccccc2Cl)SC1=S)N1CCOCC1`, the growth is 99.8% (inactive).

Take `CN(C)c1nc(NCCNS(=O)(=O)c2ccc(C3=Nc4c(N)nc(N)nc4NC(c4ccc(C(F)(F)F)cc4)C3)cc2)nc(Nc2ccc(F)cc2)n1` (stereo not drawn): the growth is 26.2% (inactive).

Turning to `O=C(CSc1nc2ccccc2c(=O)[nH]1)NCCN1CCCCC1`, the growth is 93.7% (inactive).

On to `Cn1cc(-c2nnc(N)nc2-c2c[nH]c3ccc(Br)cc23)c2cc(Br)cnc21`, for which the growth is 64.3% (inactive).

As to `O=C(O)Cn1c(O)c(/C=C2/C=c3cc4c(cc3=NC2=O)OCCO4)sc1=S`, the growth is 101% (inactive).

On to `N/C(=N\c1nc2ccccc2s1)NC(=O)Nc1ccc(Cl)cc1Cl`, for which the growth was -42.5% (active).

Take `Cc1ccc(-c2nc(C#N)c(S(=O)(=O)N3CCN(S(=O)(=O)c4ccccc4)CC3)o2)cc1`: the growth was 63.1% (inactive).

As to `COc1cccc(-c2nc(Nc3ccc(S(N)(=O)=O)cc3)c3ccccc3n2)c1`, the growth is 45.5% (inactive).

With `COc1ccc(/C=C/c2nc3ccccc3n3c(-c4ccc(Cl)cc4)nnc23)cc1`, the growth was 88.7% (inactive).

For the compound `CNS(=O)(=O)c1ccc(Nc2ccc(C(F)(F)F)cc2)c(-c2cn(C)cn2)c1`, the growth was 49% (inactive).

As for `CCS(=O)(=O)N1CCCC(C(=O)Nc2nc3ccc(NC(=O)c4ccc(F)c(OC)c4F)cc3s2)C1` (stereo not drawn), the growth is 46.8% (inactive).

Turning to `C#CCOc1cc(N(CC)CC)ccc1C(C(=O)NC(C)(C)C)N(C(=O)C1CCc2cc(F)ccc2O1)c1cc(C)cc(C)c1` (stereo not drawn), the growth is 33.3% (inactive).

Take `C#CCOc1ccc(/C=N/Nc2nc(-c3ccc(Cl)cc3)cs2)cc1OC`: the growth is 59.5% (inactive).

With `O=C(COc1ccc2c(c1)CCCC(=O)N2)NCc1ccccc1`, the growth is 95.2% (inactive).

With `CN(C)c1nc(NCCNS(=O)(=O)c2ccc(C3=Nc4c(N)nc(N)nc4NC(c4ccccc4)C3)cc2)nc(Nc2ccc(F)cc2)n1` (stereo not drawn), the growth is 51.4% (inactive).

For the compound `CC1(C)CC[C@]2(C(=O)O)CC[C@]3(C)C(=CCC4[C@@]5(C)C[C@@H](O)[C@@H]6OC(c7ccccc7F)OC[C@@]6(C)C5CC[C@]43C)C2C1` (stereo partly drawn), the growth is 13.8% (inactive).

`Cc1cccc(-c2nc(Nc3ccc(C)c(S(N)(=O)=O)c3)c3ccccc3n2)c1`: the growth is 22.7% (inactive).

For the compound `COC(=O)C[C@](O)(CCCC(C)(C)O)C(=O)O[C@H]1C(OC)=C[C@@]23CCCN2CCc2cc4c(cc2[C@@H]13)OCO4`, the growth is -4.85% (active).

For `Cn1cc(-c2cc(N)n3nc(-c4cn(C)c5ccccc45)cc3n2)c2cc(Cl)ccc21`, the growth is -31% (active).

Consider `CC1(C)CC[C@]2(C(=O)O)CC[C@]3(C)C(=CCC4[C@@]5(C)C[C@@H](O)[C@@H]6OC(c7ccco7)OC[C@@]6(C)C5CC[C@]43C)C2C1` (stereo partly drawn), for which the growth was 22.8% (inactive).

Take `Cn1cc(-c2cc3nc(-c4c[nH]c5ccc(Cl)cc45)cc(N)n3n2)c2ccccc21`: the growth was -88.6% (active).

As for `COc1ccc(Cc2nn(CC(=O)N/N=C/c3ccc(F)cc3)c(=O)c3c(C)noc23)cc1`, the growth was 29.8% (inactive).

Turning to `COc1cc2nc(SCc3ccccc3)n(-c3ccc(Cl)cc3)c(=O)c2cc1OC`, the growth was -13.1% (active).

In the case of `Cc1cccc(-c2nc(Nc3cccc(S(N)(=O)=O)c3)c3ccccc3n2)c1`, the growth is 45.5% (inactive).

With `COc1ccc2[nH]cc(-c3nnc(N)nc3-c3cn(C)c4ncc(Br)cc34)c2c1`, the growth was 88.7% (inactive).

On to `CCN(CC)c1ccc(/C=N/Nc2nc(-c3ccc(C)cc3)cs2)c(O)c1`, for which the growth is 79.2% (inactive).

In the case of `N/C(=N\c1nc2ccccc2s1)NC(=O)Nc1ccccc1Br`, the growth was 27.1% (inactive).
